Assay [1] concerns transactivating tegument protein VP16 (Human herpesvirus 1). Description: VP16 transactivation reporter inhibitors, counter-screen for SRC2 inhibitor project, cell-based, luminescence, single concentration (AID 652007; in the data active means inhibition above about 36%). Conditions: cell-based VP16 transactivation luciferase reporter, at 8.9 µM, hits give high values.
Assay [2] deals with Nuclear receptor coactivator 2 (Homo sapiens) (UniProt Q15596). Description: SRC2 coactivator transcriptional activity inhibitors, confirmation, cell-based, luminescence, HEK293, triplicate (AID 652008).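 Further: 0% = DMSO-treated cells and 100% = Gossypol at 36 µM.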 The following applies: HEK293 GAL4-SRC2 luciferase reporter, at 8.9 µM, hits give high values.

Each structure is given as a SMILES string. A number with no mark means an inactive call. Activity calls are given as the source filed them.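 How the source made its calls, unless noted: active means mean inhibition above 46.5%, the solvent-only control mean plus 3 SD; inactive means the rest.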

Sequence of Nuclear receptor coactivator 2 (Homo sapiens) (Q15596 whole entry, looked up, the tested form may be a part): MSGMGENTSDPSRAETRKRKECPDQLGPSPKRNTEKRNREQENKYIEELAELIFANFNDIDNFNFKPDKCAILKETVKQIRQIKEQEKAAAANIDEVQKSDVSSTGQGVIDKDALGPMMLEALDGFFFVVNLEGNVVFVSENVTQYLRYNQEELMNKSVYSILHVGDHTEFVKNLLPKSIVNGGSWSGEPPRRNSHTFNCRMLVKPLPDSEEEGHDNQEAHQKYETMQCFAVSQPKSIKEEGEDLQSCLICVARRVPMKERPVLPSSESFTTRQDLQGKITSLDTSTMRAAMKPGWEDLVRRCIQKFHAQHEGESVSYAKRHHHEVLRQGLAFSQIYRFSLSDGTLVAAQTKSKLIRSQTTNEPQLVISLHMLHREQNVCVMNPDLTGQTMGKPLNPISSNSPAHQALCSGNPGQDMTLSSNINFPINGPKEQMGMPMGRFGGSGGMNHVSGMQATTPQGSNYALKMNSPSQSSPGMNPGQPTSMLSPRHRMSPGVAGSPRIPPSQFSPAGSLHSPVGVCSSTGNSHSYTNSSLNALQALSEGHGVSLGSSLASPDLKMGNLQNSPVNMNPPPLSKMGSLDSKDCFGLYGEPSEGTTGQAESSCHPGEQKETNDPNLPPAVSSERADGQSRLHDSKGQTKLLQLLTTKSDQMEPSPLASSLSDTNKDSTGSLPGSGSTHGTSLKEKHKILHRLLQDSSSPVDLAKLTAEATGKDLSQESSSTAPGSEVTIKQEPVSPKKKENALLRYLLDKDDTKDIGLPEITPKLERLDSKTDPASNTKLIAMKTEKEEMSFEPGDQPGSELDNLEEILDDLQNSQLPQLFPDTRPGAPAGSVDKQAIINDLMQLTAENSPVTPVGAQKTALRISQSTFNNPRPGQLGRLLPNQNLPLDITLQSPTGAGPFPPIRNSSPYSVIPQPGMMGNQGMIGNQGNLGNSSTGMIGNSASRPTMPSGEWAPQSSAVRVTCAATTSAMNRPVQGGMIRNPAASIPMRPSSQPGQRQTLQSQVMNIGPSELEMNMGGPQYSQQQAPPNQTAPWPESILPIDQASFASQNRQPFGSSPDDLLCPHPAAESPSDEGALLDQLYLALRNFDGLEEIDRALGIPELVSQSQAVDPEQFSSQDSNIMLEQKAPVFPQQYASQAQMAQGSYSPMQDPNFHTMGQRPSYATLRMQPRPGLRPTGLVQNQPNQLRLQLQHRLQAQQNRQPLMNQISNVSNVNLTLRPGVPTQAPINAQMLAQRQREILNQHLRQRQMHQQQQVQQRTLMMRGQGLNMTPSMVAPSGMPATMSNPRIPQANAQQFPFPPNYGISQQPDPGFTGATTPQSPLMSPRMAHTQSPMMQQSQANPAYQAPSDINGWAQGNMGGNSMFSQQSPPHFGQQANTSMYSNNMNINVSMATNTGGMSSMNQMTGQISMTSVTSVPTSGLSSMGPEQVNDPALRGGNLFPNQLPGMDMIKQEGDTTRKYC

Broadly, the inhibition is the change of the read-out against control, counted positive when it falls. As for `Nc1ccc(OC(=O)Nc2ccc(O)cc2)cc1`, the inhibition in assay [1] was 31.8%; in assay [2], 73.7% (active).
For `Cc1cc(C)nc(NC(=O)c2c(F)c(F)c(F)c(C(=O)Nc3cc(C)cc(C)n3)c2F)c1` the same measures were 19.3% and 48.3% (active).
On the same counts, the results for `COc1ccc(C(=O)O/N=C(\N)c2ccccn2)cc1` are -70.2% and 30%.
Regarding `CCCc1nc(SCC(=O)Nc2cc(C)on2)c2ccccc2n1`, the inhibition in assay [1] is 1.01%; in assay [2], 10.1%.
For `O=C(CN1C(=O)NC2(CCCCC2)C1=O)Oc1ccc2c(C(F)(F)F)cc(=O)oc2c1` the same measures were -11.6% and -1.74%.
On the same counts, the results for `Cc1ccc(NC(=O)C2CCN(C(=O)c3ccccc3C)CC2)nc1` are -5.97% and -11.5%.
On the same counts, the results for `COc1ccc(-c2nc(NC(=O)C3CC(=O)N(c4ccc5c(c4)OCCO5)C3)sc2C)cc1` (stereo not drawn) are -6.3% and 50.7% (active).
On to `Cc1cc(C(=O)C(C)OC(=O)c2ccc(NC(=O)CC#N)cc2)c(C)n1-c1ccccc1` (stereo not drawn), for which the results for the inhibition in assay [1] and in assay [2] were -36% and 26.3%, respectively.
Turning to `O=C(NCc1ccc(Cl)c(Cl)c1)c1cc(C2CCCCN2C(=O)CCc2ccccc2)on1` (stereo not drawn), the values for the inhibition in assay [1] and in assay [2] were -6.3% and 12.6%, respectively.
On the same counts, the results for `O=S(=O)(c1ccc(Cl)cc1)c1snnc1-c1ccccc1` are 31.6% and 76.7% (active).
For `O=C(CCCc1cccs1)N1CCN(S(=O)(=O)c2ccccc2Br)CC1`, the values for the inhibition in assay [1] and in assay [2] were -1.31% and -4.17%, respectively.
`CCOc1ccc(-c2cc(CCCC(=O)NCCCOC)no2)cc1`: the values for the inhibition in assay [1] and in assay [2] were 38.5% (active) and 52% (active), respectively.
On the same counts, the results for `COc1cc(C(O)c2nc(-c3ccncc3)cs2)ccc1F` (stereo not drawn) are 4.64% and 20.8%.
On the same counts, the results for `CC(=O)c1cc2c(cc1NC(=O)c1ccc(-n3nc(C)cc3C)cc1)OCO2` are -6.86% and -7.82%.
As for `CCn1c(=O)c2c(cnn2C)c2ccccc21`, the inhibition is 25.8% in assay [1] and 50.6% (active) in assay [2].
On the same counts, the results for `O=C(NCc1cccnc1)c1cc(Sc2ccc(F)cc2F)nc2ccccc12` are 3% and 16.4%.
On the same counts, the results for `CCOc1cc(/C=C/C(=O)c2ccc3c(c2)OCCO3)ccc1OCC(=O)N(C)C` are 2.55% and 16.2%.
For `CCOc1ccc(-c2c(C(=O)N/N=C/c3cccc(Br)c3)nnn2-c2nonc2N)cc1` the same measures were -5.94% and -23.4%.
As for `COc1cc(C)c(Br)cc1S(=O)(=O)NCc1cccs1`, the inhibition in assay [1] is -10.6%; in assay [2], -12.6%.
On the same counts, the results for `O=C(Nc1ccccc1)C1=C(c2ccccc2)S(=O)(=O)CCS1(=O)=O` are 84.9% (active) and 90.1% (active).
Take `COc1ccc(-c2nc(-c3ccccc3)no2)c(OC)c1`: the results for the inhibition in assay [1] and in assay [2] were 3.43% and 53.8% (active), respectively.
In the case of `COc1cc(OC)cc(C(=O)NCC2CCN(C(=O)C(=O)c3cccs3)CC2)c1`, the results for the inhibition in assay [1] and in assay [2] were 18.9% and 18%, respectively.
For `COc1ccc(NC(=O)CSc2nnnn2C2CCCCC2)c(OC)c1` the same measures were 1.44% and 14.6%.
For `CCSc1ccccc1C(=O)N1CCN(c2ccc([N+](=O)[O-])cc2)CC1` the same measures were 0.48% and 15.7%.
For `COc1ccc(C(=O)C(CN2CCOCC2)c2ccccc2)cc1F` (stereo not drawn) the same measures were -1.66% and 13.4%.
Turning to `O=C(OC12CCCN(C1)/C(=C/c1ccncc1)C2)c1ccc(Cl)cc1` (stereo not drawn), the inhibition in assay [1] is -7.98%; in assay [2] it was 25.9%.
On the same counts, the results for `COc1ccc(-c2cc(C(=O)O)c(C)o2)cc1OC` are -74% and -11.1%.
On the same counts, the results for `O=C(CCCN1C(=O)/C(=C/c2ccccc2Cl)SC1=S)Nc1cccnc1` are -29.3% and -4.66%.
For `O=C(O)c1ccccc1C(=O)Nc1ccc(Oc2ccc3ccccc3c2)cc1` the same measures were 36.4% (active) and 28%.
In the case of `CCOc1ccc(NS(=O)(=O)c2ccc(C(=O)NC3CCN(Cc4ccccc4)CC3)cc2)cc1`, the results for the inhibition in assay [1] and in assay [2] were -3.23% and 8.19%, respectively.
For `CCOC(=O)CCC(=O)c1c(C)oc2ccc(OC)cc12` the same measures were 6.24% and -15%.
On the same counts, the results for `COc1cccc(Nc2nc(NCCO)c3ccccc3n2)c1` are -14.1% and 31.5%.
For the molecule `CCOc1ccc(NC(=S)C(C#N)=C2N(C)c3ccccc3N2C)cc1`, the results for the inhibition in assay [1] and in assay [2] were -4.65% and -15.8%, respectively.
As to `CCOC(=O)C1CCCCN1C(=O)CCc1c(C)nc2cc(-c3ccccc3)nn2c1C` (stereo not drawn), the inhibition was -0.8% in assay [1] and 70.2% (active) in assay [2].

For the origin of these results see PubChem BioAssay.
